Results taken from the supplement of paper PMC10338343.
± gives the standard deviation. The full ranking holds about 6,200 sequences; the median of “pre-steady-state target cleavage rate” is about 0.29, and the highest 2% start at about 2. The entries come from a sample that favours the highest values as a whole.

Each sequence was assayed on MIWI (PIWIL1) piRISC loaded with piRNA #1 (30 nt) (assay: pre-steady-state target cleavage rate (min^-1); MIWI and MILI are mouse PIWI proteins and EfPiwi is from a freshwater sponge; tags in brackets are library labels; higher = faster piRNA-guided slicing of the target). Settings: guide: piRNA #1 5'p-UGAGGUAGUAGGUUGUAUAGUAUCCAGAGG; auxiliary factor: 500 nM mouse GTSF1.
Procedure: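 Cleave-'n-Seq: a library of target RNAs (target site embedded in constant flanks, ACAGCATTCCGCGTTAGTGATATCCG... 5' flank; DNA-blocked outside the site) at 0.1 nM was incubated with 1 nM active mouse MILI or MIWI piRISC (synthetic 5'-monophosphorylated piRNA guide) with or without 500 nM mouse GTSF1 at 33 °C for 1 min to 16 h. Uncleaved targets were sequenced and normalised to non-target controls, and the pooled three trials were fitted to a burst-and-steady-state model to give the pre-steady-state cleavage rate (min^-1; k3 is constrained to at most 1e-4). Sequence is the target site only; target names encode pairing extent (gX:gY) and contiguous / 1-mismatch / 2-mismatch / bulge geometry. Fits with R² ≤ 0 are excluded.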

Sequence	pre-steady-state target cleavage rate
GCUCUGGAUACUAUACAACCUACUAACCUCA	1.71 ± 0.11
GGAGAGGAUACAAUACAACCUACUACCUCA	1.18 ± 0.063
GGAGUGGAUACUAUACCAACCUACUACCUCA	0.0192 ± 0.0054
GGACUGGUUACUAUACAACCUACUACCUCA	1.65 ± 0.13
GGAGUGGAUUCUAUACAACCUACUACGUCA	0.522 ± 0.048
GCACUCGAUACUAUACAACCUACUACCUCA	1.43 ± 0.059
GGUCUGAAUACUAUACAACCUACUACCUCA	1.8 ± 0.097
GGAGACGAUAGUAUACUACCUACUACCUCA	0.67 ± 0.071
CCUCUGGAUACUAUACAACCUACUAUCUCA	1.09 ± 0.076
GGAGACCUAACAAUACAACCUACUACCUGA	0.00542 ± 0.0049
GGUCUGGAUACUAUAGAACCUACUACCACA	0.0228 ± 0.0058
GGAGACGAUACAAUACAACCUACUACCUCA	1.29 ± 0.097
GCUCUGGUUACUAUACAACCUACUACCUCA	2.1 ± 0.12
CCUCUGGAUACUAUACAACCUACUACCUCA [g2:g30:cont:t1A]	1.96 ± 0.12
GGAGAGUGAUACUAUACAACCUACUACCUCA	2.1 ± 0.15
GCUCUGGAUACUAUACAACCUAUUACCUCA	1.88 ± 0.13
GGUCUGGAUACUAUGCAACCUACUACCUCA	1.73 ± 0.12
CCACUGGAUUCUAUACAACCUACUACCUCA	2.08 ± 0.12
GGACUGGAUACUUAUCAACCUACUACCUCA	0.719 ± 0.1
GGAGAGGAUACUAUACAACCUACCACCUCA	0.849 ± 0.049
GCUCUGGAUAUAUACAACCUACUACCUCA	1.62 ± 0.086
GCUCUGGAUACUAUUCAACCUACUACCUCA	1.87 ± 0.11
GGAGAGGAUACUAUACAACCUACCUACCUCA	1.05 ± 0.059
GGAGACCUAAGUAUUCAACCUACUACCUCA	0.00289 ± 0.0023
GGAGACCUUACUAUACAUGGUACUACCUCA	0.00452 ± 0.0025

Sequence	pre-steady-state target cleavage rate
CCUCGGAUACUAUACAACCUACUACCUCA	1.96 ± 0.13
CCUCUGGAUAUUAUACAACCUACUACCUCA	2.15 ± 0.12
GGUCUCGAUACUAUACAACCUACUACCUCA	1.83 ± 0.12
CCUCUGGAUACUAUACAACCUACUUCCUCA	0.668 ± 0.053
GGUCUGGAUAAUAUACAACCUACUACCUCA	1.88 ± 0.12
GGAGAGAUACUAUACAACCUACUACCUCA	1.89 ± 0.11
CCUUGGAUACUAUACAACCUACUACCUCA	2.26 ± 0.14
CCGCUGGAUACUAUACAACCUACUACCUCA	1.88 ± 0.094
GGAGUGCAUACUAUACAACCUACUACCUGA	0.513 ± 0.077
GGAGAGGAAACAAUACAACCUACUACCUCA	0.95 ± 0.079
GGUCAGGAUACAAUACAACCUACUACCUCA	1.69 ± 0.1
GCUCUGGAUACUAUACAACCAACUACCACA	0.153 ± 0.018
GCUCUUGAUACUAUACAACCUACUACCUCA	2.03 ± 0.11
GGUCUGGAAACUAUACAACCUAGUACCUCA	0.484 ± 0.077
GGUCUCGAUUCUAUACAACCUACUACCUCA	1.74 ± 0.1
GGAGACCUUAGUAUACUACCUACUACCUCA	0.0222 ± 0.0051
CCUCUGAUACUAUACAACCUACUACCUCA	2.11 ± 0.12
CCUCUCGAUACUAUACAACCUACUACCUGA	0.985 ± 0.087
GGAGACGAUACUAUACAACCUACUACCUCCA	2.06 ± 0.12
GGACUCGAUACUAUACAACCUACUACCUCA	1.69 ± 0.12
GCUCUGUGAUACUAUACAACCUACUACCUCA	1.81 ± 0.11
GGAGACGAAAGUAUACAACCUACUACCUCA	0.527 ± 0.062
GCUCUGGAUAGAUUACAACCUACUACCUCA	0.735 ± 0.048
GGAGACCUUACUAUACAACCUACUUCCUCA	0.399 ± 0.035
GCUCUGGAUACUAUACAACCUACUACUCA	1.64 ± 0.14

Sequence	pre-steady-state target cleavage rate
GCUCAUGGAUACUAUACAACCUACUACCUCA	1.98 ± 0.1
GGAGACGAUACUAUACAUGCUACUACCUCA	0.755 ± 0.037
GGAGACCUUACAAUACAAGCUACUACCUCA	0.258 ± 0.035
GCUCUGGAUACCUAUACAACCUACUACCUCA	1.06 ± 0.08
GGAGACCUAUCUUUUCAACCUACUACCUCA	0.0982 ± 0.032
GGAGACGAUUCAAUACAACCUACUACCUCA	0.502 ± 0.063
GGUCUGCAUACAAUACAACCUACUACCUCA	1.45 ± 0.11
CCUUUGGAUACUAUACAACCUACUACCUCA	2.3 ± 0.12
GCUCUCGAUACUAUACAACCUACAACCUCA	1.01 ± 0.078
CCUCUCGAUUCUAUACAACCUACUACCUCA	2.25 ± 0.15
GGAGACCUAUCUAUACAACCUACUACACUCA	0.634 ± 0.061
GGUUGGAUACUAUACAACCUACUACCUCA	1.78 ± 0.1
GGAGACCUAUGAUAUGUACCUACUAACUCA	< 0.0001
GGUCUGGAUACUAUACAACCUUACUACCUCA	0.00317 ± 0.0022
GGAGACGAUACUAUUCAUCCUACUACCUCA	1.09 ± 0.061
GGACUGGAUAACUAUACAACCUACUACCUCA	1.11 ± 0.087
GGAGUCCAUACUAUACAACCUACUACCUCA	1.63 ± 0.091
CCUCUGGAUACUAUACUACCUACAACCUCA	1.08 ± 0.098
GCUCAGGAUACAAUACAACCUACUACCUCA	1.9 ± 0.12
GGUCUGGAUAGUAUACAACCUACUACCUGA	0.248 ± 0.041
CCUCUGGAUACUAUUCAACCUACUACCACA	2.19 ± 0.18
GGAGACCAUUCUAUACAACCUACUACCACA	1.16 ± 0.1
GGUCUGGAUACUAUACAACGUUCUACCUCA	0.117 ± 0.014
GCUCUGGAUAGUAUUCAACCUACUACCUCA	0.849 ± 0.044
